# The list is not random: actives were taken first. Their share in the collection is about 7.9%.
# M1 antagonist: antagonists of rat M1 muscarinic receptor; Muscarinic acetylcholine receptor M1 (Rattus norvegicus), P08482; CHO-M1 cells, Fluo-4 calcium, ACh EC80 antagonist mode; stronger effect = lower value; B-score at 10 µM; 3.4% of 64,000 active;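 active means calcium fluorescence response, raw or row-and-column corrected B-score, differing from the plate sample mean either way at a set confidence level, mostly lower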
# M1 agonist: M1 muscarinic receptor agonists, primary screen, CHO-M1 cells, Fluo-4 calcium, agonist mode | Muscarinic acetylcholine receptor M1 | Fluo-4 calcium fluorescence; stronger effect = higher value | B-score at 10 µM | 3% of 64,000 active | AID 626, 2007;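 active means fluorescence rise, raw or as B-score row- and column-corrected plate score, outside the 99.7% band of its plate's samples, either direction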
# HER2 expr 66K: inhibitors of Her2 protein expression, primary screen, SKBR-3 cells, AlphaScreen, 66K library | Receptor tyrosine-protein kinase erbB-2 (Homo sapiens), P04626 | SKBR-3 HER2 protein level, 18-24 h; stronger effect = lower value | HER2 level % of control, % at 10 µM | 0.69% of 65,000 active | AID 645, 2007;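 active means HER2 level under 5% of the carrier-only control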;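 further: 100% = DMSO carrier and 0% = 500 nM PU-H71 HSP90 inhibitor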
# Cav3 T inh: Cav3.2 calcium influx blockers – cell-based, Fluo-4 calcium fluorescence, FDSS, MLSMR library, primary screen | B-score at 10 µM | Cav3.2-expressing cells; stronger effect = lower value | 4% of 100,000 active | AID 449739, 2010 | Voltage-dependent T-type calcium channel subunit alpha-1H (Homo sapiens), O95180;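 active means single-dose well whose peak fluorescence ratio is a statistical outlier from its plate by either plate-standardised score or position-corrected B-score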
# PLAP act: PLAP enzyme activators, biochemical, luminescence, HTS; Alkaline phosphatase, placental type (Homo sapiens), P05187; purified PLAP enzyme, luminescent substrate read-out; stronger effect = higher value; activation fold at 20 µM; 1.2% of 96,000 active; AID 696, 2007; in the data active means activation fold above about 2
# Target sequence (P05187 whole entry, looked up): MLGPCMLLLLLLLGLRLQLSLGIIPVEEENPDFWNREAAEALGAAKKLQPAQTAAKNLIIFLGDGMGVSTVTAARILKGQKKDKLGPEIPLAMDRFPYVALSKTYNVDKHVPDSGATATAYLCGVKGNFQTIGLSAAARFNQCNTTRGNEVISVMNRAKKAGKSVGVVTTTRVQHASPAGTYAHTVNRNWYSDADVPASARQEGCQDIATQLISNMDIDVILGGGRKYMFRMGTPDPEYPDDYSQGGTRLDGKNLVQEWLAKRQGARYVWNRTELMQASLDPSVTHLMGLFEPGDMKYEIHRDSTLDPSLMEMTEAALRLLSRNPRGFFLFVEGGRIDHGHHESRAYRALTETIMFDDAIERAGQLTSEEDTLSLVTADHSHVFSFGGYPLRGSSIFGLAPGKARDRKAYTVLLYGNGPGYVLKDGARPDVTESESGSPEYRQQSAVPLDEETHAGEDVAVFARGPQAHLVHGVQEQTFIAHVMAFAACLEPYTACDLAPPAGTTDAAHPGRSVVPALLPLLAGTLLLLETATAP
# * marks the source's active call; other numbers are inactive results; x = no result given.
SMILES,M1 antagonist,M1 agonist,HER2 expr 66K,Cav3 T inh,PLAP act
COCCn1nnnc1C(c1ccc(Cl)cc1)N1CCSCC1 (stereo not given),x,x,96.7,-0.687,1.4
CC(=O)C(Sc1nn(C)c(=S)s1)C(=O)Nc1ccccc1 (stereo not given),0.402,-2.89,90.1,-1.62,1.1
O=C(CN(c1ccc(F)cc1)S(=O)(=O)c1ccc2c(c1)OCCO2)Nc1ccccc1,x,x,x,-0.531,1.5
Cc1ccc(CSc2nnc(-c3ccncc3)n2CC2CCCO2)cc1 (stereo not given),x,x,x,0.641,1
O=C(O)CCCC(=O)N1CCN(C(c2ccccc2)c2ccccc2)CC1,-0.135,-0.000961,121.5,x,x
CS(=O)(=O)N(CCC(=O)O)Cc1ccccc1,0.674,-0.367,120.8,0.54,1
COC(=O)C1=C(Nc2ccc(C)cc2)C=C(C)C(C(=O)OC)C1c1ccc(OC)cc1 (stereo not given),x,x,x,-4.11*,x
Cc1cc(C(=O)O)c(CSCc2cc(C(=O)O)oc2C)o1,x,x,x,x,0.9
O=C1CC(N2CCN(Cc3ccc4c(c3)OCO4)CC2)C(=O)N1Cc1ccc(N2CCCC2=O)cc1 (stereo not given),-0.919,-0.202,61.8,1.09,1.2
Cc1scc(C(=O)NNC(=S)NCC2CCCO2)c1C (stereo not given),x,x,x,0.551,2.2*
Cc1c(NS(=O)(=O)c2ccc3c(c2)n(C)c(=O)n3C)c(=O)n(-c2ccccc2)n1C,-0.27,-0.824,86.6,-1.44,1.2
CCN(C(=O)COC(=O)c1cc(C)n(-c2ccc(F)cc2)c1C)C1CCS(=O)(=O)C1 (stereo not given),0.056,0.0456,-20.1*,-1.6,1.7
Cc1ccc(NC(=O)CSc2nc3ccccc3c(=O)n2CCCN2CCCCC2)cc1C,x,x,x,-3.11,2.6*
Cc1ccc(S(=O)(=O)NNC(=O)C(=O)NNc2ccccn2)cc1,x,x,x,-0.00958,2.4*
COc1ccc(-n2c(COc3ccc(Cl)cc3)nnc2SCc2ccc(C#N)cc2)cc1,x,x,x,-4.26*,0.8
CCc1cccc(OCC(=O)Nc2ccc(S(=O)(=O)Nc3onc(C)c3C)cc2)c1,0.569,0.39,91.6,x,1.6
O=C1CC(c2ccccc2)Cc2nc(N3CCc4ccccc4C3)ncc21 (stereo not given),x,x,x,-6.21*,1.1
CCOC(=O)CSc1ncc(OC)c(Sc2ccc(Cl)cc2)n1,x,x,x,-10.7*,1.1
COc1ccc(-c2nnc3sc(C4CCCCC4)nn23)cc1OC,0.234,0.382,69.4,1.76,2.1*
O=C(NCc1ccccc1)NC1CCCCC1,0.485,-1.41,72.3,2.31,1
O=C(NCc1ccco1)c1ccc(S(=O)(=O)N2CCCc3ccccc32)cc1,-1.11,-0.833,82.5,-3.89*,0.8
COc1ccc(CN(C(=O)c2ccco2)c2ccccc2)cc1,x,x,x,-2.12,x
CCOC(=O)N1CCN(C(=O)c2oc3ccc(S(=O)(=O)N4CCOCC4)cc3c2C)CC1,-0.274,0.171,65.0,0.855,1.5
CCN(CC)S(=O)(=O)c1cc(C(=O)Nc2cc(Cl)ccc2N2CCN(C)CC2)ccc1Cl,x,x,x,-7.65*,1.6
COc1ccccc1/C=C/C(=O)c1cc(Br)ccc1OC(=O)c1ccco1,x,x,x,-4.49*,x
SMILES,M1 antagonist,M1 agonist,HER2 expr 66K,Cav3 T inh,PLAP act
CCN(CC)CCNC(=O)c1ccc(CS(=O)(=O)c2ccc(Br)cc2)o1,-0.292,1.16,63.8,1.21,x
O=C(Nc1ccc(O)c(C(=O)O)c1)c1ccc2c(c1)C(=O)N(CC1CCCO1)C2=O (stereo not given),-1.01,-1.93,62.8,-0.219,1.1
O=C1C(=O)N(CCCn2ccnc2)C(c2cccnc2)/C1=C(/O)c1ccc(Br)cc1 (stereo not given),0.0719,-0.102,69.4,x,x
CC1CCN(C(=O)CSc2ccc3nnc(-c4ccc(F)cc4)n3n2)CC1,0.391,-0.668,100.6,x,x
COc1ccc(-n2nnnc2S(=O)(=O)CC(=O)N2CCCCC2)cc1,-0.568,-0.173,-29.4*,0.494,0.8
Cc1nc(C(=O)NC2CCCCC2)sc1C1(C)CC(c2cccnc2)=NO1 (stereo not given),x,x,x,-1.11,x
COC(=O)C(C)Sc1nc(-c2ccc(OC)cc2)nc2c1c(=O)n(C)c(=O)n2C (stereo not given),0.239,0.163,65.5,x,x
Cc1ccc(NC(=O)C2CCN(S(=O)(=O)c3c(C)n[nH]c3C)CC2)nc1,0.366,0.306,88.5,0.136,1.3
COc1cc2nc(NC(=O)c3ccccc3)[nH]c(=O)c2cc1OC,-0.491,0.675,124.2,1.15,1
CCOC(=O)N1CCC(Nc2c(N3CCN(c4cc(Cl)ccc4C)CC3)c(=O)c2=O)CC1,-0.602,-0.986,41.2,-4.14*,1.6
COc1ccc(Cl)cc1N1C(=O)/C(=C\c2sccc2C)N=C1SCC(=O)NC1CC1,x,x,x,-6.24*,1.4
COc1ccc(S(=O)(=O)N(CC(=O)N/N=C/c2cccs2)c2ccc(C)cc2)cc1OC,x,x,x,-6.13*,1
C/C(=N\NC(=O)c1ccc(Br)cc1)C1C(=O)c2ccccc2C1=O,x,x,x,-4.16*,0.9
COc1ccc(-c2cc(C(=O)N3CCN(C(c4ccccc4)c4ccccc4)CC3)no2)cc1,0.0546,-1.77,88.6,-3.37,1
N#CC(c1cccc(C(F)(F)F)c1)(c1ncc(C(F)(F)F)cc1Cl)N1CCOCC1 (stereo not given),x,x,x,-4.26*,1.2
Cn1c(Cc2ccccc2)nnc1SCC(=O)Nc1ccc2c(c1)OCO2,-1.04,0.257,154.9,0.951,0.8
CCCOC(=O)c1ccc(-c2c(C)noc2-c2ccc(OC)cc2O)o1,-0.301,1.16,89.8,-4.4*,1.1
c1ccc2[nH]c(CSc3nc4ccccc4s3)nc2c1,x,x,x,-6.43*,1.1
Cc1cc(NC(=O)COC(=O)C(Nc2ccc(C(F)(F)F)cc2Cl)C(C)C)no1 (stereo not given),-0.488,-0.0751,10.3,-4.53*,0.9
COc1cc(CNCc2ccccn2)ccc1OCc1c(Cl)cccc1Cl,x,x,x,-1.48,2*
CCOC(=O)CN(C(=O)CSc1nnc(COc2ccc(OC)cc2)n1C)c1ccccc1,0.337,-0.334,95.0,0.583,1.5
CCCCc1nc(NCCNC(=O)c2ccco2)c(C#N)c2c1CSC(C)(C)C2,0.219,-0.0504,71.5,-5.84*,1.9
COc1ccc(C2CC(=O)C(C=NCCO)=C(O)C2)cc1OC (stereo not given),0.972,1.3,-27.9*,-0.29,0.8
CCOC(=O)C1=C(C)N=C2SCCC(=O)N2C1c1ccc(C(=O)OC)cc1 (stereo not given),-1.23,0.0937,87.1,0.683,1.3
CCn1c(SCC(=O)N2c3ccccc3CCc3ccccc32)nc2c1c(=O)n(C)c(=O)n2C,-0.0113,-0.785,-3.2*,-1.01,x
Cn1c(CSc2nc3ccccc3s2)nc2ccccc21,-0.12,-0.63,87.7,-4.74*,1.2
Cc1cc(Cl)c(S(=O)(=O)NC(C(=O)O)c2ccccc2)cc1OCC(N)=O (stereo not given),-0.149,0.613,44.8,0.00213,1.7
Cc1cccc(N2CCN(C(=O)c3ccc(NS(=O)(=O)c4c(C)noc4C)cc3)CC2)c1C,-1.01,-1.27,70.4,-7.16*,1.4
CCn1c(COc2ccccc2C)nnc1SCC(=O)CC(=O)Nc1ccccc1OC,0.521,1.76,72.5,-4.93*,1
